The record followed here is PubChem BioAssay (NCI).

The panel holds about 83,000 compounds, 20% with a hit somewhere; the sample as a whole holds those more often.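 Growth was measured after 48 h exposure to one concentration of compound in 96-well plates. Values under 10 count as active.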 A number with no mark means an inactive call. Active and inactive are the calls of the source.

Among the test systems are NCI-H23 lung; NCI-H226 lung; NCI-H322M lung; HOP-62 NSCLC; NCI-H460 lung; HOP-92 NSCLC; NCI-H522 lung; A549/ATCC NSCLC; 786-0 renal; COLO 205 colon.
Test in all cases: NCI-60 one-dose screen, 48 h (100 = growth as untreated, 0 = no growth, -100 = all killed)
What all share (details): 10 µM

Consider `CC(=O)[C@H]1CC[C@H]2[C@@H]3CC[C@@H]4CC=C(C=O)C[C@]4(C)[C@H]3CC[C@]12C`, for which the growth in the assay with NCI-H23 lung is 92.7%; in the assay on NCI-H226 lung, 99.4%; with NCI-H322M lung it was 97.6%; in the assay with HOP-62 NSCLC, 122%; in the assay with NCI-H460 lung, 103%; in the assay with HOP-92 NSCLC, 68.1%. Moreover, the growth was 82.5% in the assay with NCI-H522 lung, 92.4% in the assay with A549/ATCC NSCLC, 93.2% in the assay on 786-0 renal and 105% in the assay on COLO 205 colon.
As for `Nc1ncc(-c2ccc(C(F)(F)F)cc2)c(NC2CCCCCC2)n1`, the growth was 11.9% with NCI-H23 lung; 39.6% in the assay with NCI-H226 lung; 66.7% with NCI-H322M lung; 57.7% in the assay with HOP-62 NSCLC; 44.9% in the assay on NCI-H460 lung; -12.1% (active) in the assay on HOP-92 NSCLC. For the same molecule, the growth was -6.45% (active) in the assay with NCI-H522 lung, 18.6% in the assay on A549/ATCC NSCLC, 51.3% in the assay with 786-0 renal and 38.5% in the assay with COLO 205 colon.
As for `COc1cc(OC)cc(-c2ccc(-c3ccc(C(=N)N)cn3)o2)c1`, the growth was 61.6% with NCI-H23 lung; 60.7% in the assay on NCI-H226 lung; 2.03% (active) with NCI-H322M lung; 6.78% (active) in the assay with HOP-62 NSCLC; -76.6% (active) in the assay on NCI-H460 lung; -21.8% (active) with HOP-92 NSCLC. The growth was -50.7% (active) in the assay on NCI-H522 lung, 4.73% (active) with A549/ATCC NSCLC, -40.2% (active) in the assay with 786-0 renal and -56.9% (active) with COLO 205 colon.
Regarding `O=C(c1ccc(Cl)cc1)c1no[n+]([O-])c1C(=O)c1ccc(Cl)cc1`, the growth in the assay with NCI-H23 lung was 98.4%; in the assay on NCI-H226 lung, 102%; in the assay with NCI-H322M lung, 107%; in the assay on HOP-62 NSCLC, 104%; in the assay with NCI-H460 lung it was 108%; in the assay with HOP-92 NSCLC it was 88.4%. Besides, the growth is -77.8% (active) in the assay on NCI-H522 lung, 104% in the assay with A549/ATCC NSCLC, -34.5% (active) in the assay with 786-0 renal and 107% with COLO 205 colon.
On to `CCCCCC(=O)N1c2ccccc2NC2=C(C(=O)CC(c3ccc(OC)c(OC)c3)C2)C1c1ccc(C(F)(F)F)cc1` (stereo not given), for which the growth in the assay with NCI-H23 lung is 51.5%; with NCI-H226 lung, 64.8%; in the assay with NCI-H322M lung it was 70.6%; in the assay with HOP-62 NSCLC, 54.8%; in the assay on NCI-H460 lung it was 76.9%; in the assay on HOP-92 NSCLC, 66.4%. Also, the growth with NCI-H522 lung was 37.5%; in the assay with A549/ATCC NSCLC, 58.5%; in the assay on 786-0 renal it was 65.8%; in the assay with COLO 205 colon, 69.2%.
In the case of `Nc1ccc2c(c1)Cc1cc(N)c(Cl)cc1-2`, the growth in the assay with NCI-H23 lung was 103%; in the assay with NCI-H226 lung it was 107%; with NCI-H322M lung it was 88.1%; in the assay on HOP-62 NSCLC it was 109%; with NCI-H460 lung it was 105%; with HOP-92 NSCLC, 76.4%. Moreover, the growth with NCI-H522 lung was 92.2%; in the assay with A549/ATCC NSCLC, 88.2%; with 786-0 renal it was 97.7%; in the assay on COLO 205 colon it was 105%.
`Cc1cc(C)c(C(=O)OC(C)CNC2CCCCC2)c(C)c1` (stereo not given): the growth is 94.1% with NCI-H23 lung; 99.6% with NCI-H226 lung; 95.4% in the assay on NCI-H322M lung; 85.7% with HOP-62 NSCLC; 98% with NCI-H460 lung; 51.9% in the assay with HOP-92 NSCLC. For the same molecule, the growth with NCI-H522 lung is 99.4%; with A549/ATCC NSCLC, 102%; with 786-0 renal, 93.2%; in the assay with COLO 205 colon, 96.8%.
As to `Cc1ccc(-n2c(-c3cc4c([nH]c5ccccc54)c(-c4cccc(O)c4)n3)n[nH]c2=S)cc1`, the growth is 22.9% in the assay with NCI-H23 lung; -27.1% (active) in the assay on NCI-H226 lung; -2.32% (active) in the assay with NCI-H322M lung; -24% (active) in the assay with HOP-62 NSCLC; 4.05% (active) with NCI-H460 lung; 34.3% in the assay on HOP-92 NSCLC. Besides, the growth in the assay with NCI-H522 lung was -39.9% (active); with A549/ATCC NSCLC, 2.93% (active); with 786-0 renal, 10.8%; with COLO 205 colon it was 17.8%.
With `CC(C)(C)c1ccc(OCCCCCCN2CCNCC2)cc1`, the growth with NCI-H23 lung is 61.5%; in the assay on NCI-H226 lung, 73.4%; in the assay with NCI-H322M lung, 85.1%; with HOP-62 NSCLC, 67.8%; with NCI-H460 lung it was 35.4%; with HOP-92 NSCLC it was 16.8%. Also, the growth is 66.2% in the assay on NCI-H522 lung, 55.1% in the assay with A549/ATCC NSCLC, -50.7% (active) with 786-0 renal and -66.7% (active) in the assay on COLO 205 colon.
Consider `CCOC(=O)CSC(=S)SCC(=O)OCC`, for which the growth in the assay on NCI-H23 lung was 110%; in the assay with NCI-H226 lung, 106%; with NCI-H322M lung it was 118%; in the assay with HOP-62 NSCLC it was 105%; in the assay on NCI-H460 lung, 107%; in the assay with HOP-92 NSCLC, 108%. Moreover, the growth with NCI-H522 lung is 67.7%; with A549/ATCC NSCLC, 99%; with 786-0 renal, 103%; in the assay on COLO 205 colon it was 127%.
In the case of `O=[N+]([O-])c1ccc(-c2nc(Cl)c3c(n2)CCCC3)o1`, the growth with NCI-H23 lung was 88.5%; with NCI-H226 lung it was 63.6%; in the assay on NCI-H322M lung, 102%; in the assay on HOP-62 NSCLC, 64%; in the assay on NCI-H460 lung, 34%; in the assay with HOP-92 NSCLC, 85.2%. Moreover, the growth in the assay on NCI-H522 lung was -41.3% (active); with A549/ATCC NSCLC, 83%; with 786-0 renal, 107%; with COLO 205 colon, 68.5%.
As to `Clc1cc(Cl)c(OCCCCCCN2CCNCC2)c(Cl)c1`, the growth with NCI-H23 lung is 53.9%; in the assay on NCI-H226 lung, 94%; with NCI-H322M lung, 78.3%; with HOP-62 NSCLC, 77.6%; in the assay on NCI-H460 lung, -39.8% (active); with HOP-92 NSCLC, -0.831% (active). The growth with NCI-H522 lung is 55.1%; in the assay with A549/ATCC NSCLC, 53.8%; with 786-0 renal, 23.1%; in the assay on COLO 205 colon it was -71.3% (active).
Take `Nc1nsc(C(=O)c2ccc(O)cc2)n1`: the growth in the assay on NCI-H23 lung was 98.6%; in the assay with NCI-H226 lung, 104%; in the assay with NCI-H322M lung, 105%; in the assay with HOP-62 NSCLC, 76.4%; in the assay with NCI-H460 lung it was 110%; in the assay with HOP-92 NSCLC, 88%. In addition, the growth in the assay with NCI-H522 lung is 91.8%; in the assay with A549/ATCC NSCLC, 83.7%; in the assay on 786-0 renal, 117%; in the assay on COLO 205 colon it was 106%.
For `N#Cc1ncc(-c2cc(F)ccc2F)c(NC2CCCCCC2)n1`, the growth in the assay with NCI-H23 lung is 89.9%; in the assay on NCI-H226 lung it was 92.6%; in the assay on NCI-H322M lung, 73.6%; with HOP-62 NSCLC, 65.9%; in the assay with NCI-H460 lung, 48.5%; in the assay with HOP-92 NSCLC, 65.2%. The growth in the assay with NCI-H522 lung is 68%; in the assay with A549/ATCC NSCLC, 78%; in the assay with 786-0 renal, 97.6%; in the assay with COLO 205 colon it was 100%.
